Experimental findings from PubChem BioAssay AID651650 (Sanford-Burnham Center for Chemical Genomics, 2012) are described below.

Chain of Neuropilin-1 (Homo sapiens) (O14786 whole entry, looked up): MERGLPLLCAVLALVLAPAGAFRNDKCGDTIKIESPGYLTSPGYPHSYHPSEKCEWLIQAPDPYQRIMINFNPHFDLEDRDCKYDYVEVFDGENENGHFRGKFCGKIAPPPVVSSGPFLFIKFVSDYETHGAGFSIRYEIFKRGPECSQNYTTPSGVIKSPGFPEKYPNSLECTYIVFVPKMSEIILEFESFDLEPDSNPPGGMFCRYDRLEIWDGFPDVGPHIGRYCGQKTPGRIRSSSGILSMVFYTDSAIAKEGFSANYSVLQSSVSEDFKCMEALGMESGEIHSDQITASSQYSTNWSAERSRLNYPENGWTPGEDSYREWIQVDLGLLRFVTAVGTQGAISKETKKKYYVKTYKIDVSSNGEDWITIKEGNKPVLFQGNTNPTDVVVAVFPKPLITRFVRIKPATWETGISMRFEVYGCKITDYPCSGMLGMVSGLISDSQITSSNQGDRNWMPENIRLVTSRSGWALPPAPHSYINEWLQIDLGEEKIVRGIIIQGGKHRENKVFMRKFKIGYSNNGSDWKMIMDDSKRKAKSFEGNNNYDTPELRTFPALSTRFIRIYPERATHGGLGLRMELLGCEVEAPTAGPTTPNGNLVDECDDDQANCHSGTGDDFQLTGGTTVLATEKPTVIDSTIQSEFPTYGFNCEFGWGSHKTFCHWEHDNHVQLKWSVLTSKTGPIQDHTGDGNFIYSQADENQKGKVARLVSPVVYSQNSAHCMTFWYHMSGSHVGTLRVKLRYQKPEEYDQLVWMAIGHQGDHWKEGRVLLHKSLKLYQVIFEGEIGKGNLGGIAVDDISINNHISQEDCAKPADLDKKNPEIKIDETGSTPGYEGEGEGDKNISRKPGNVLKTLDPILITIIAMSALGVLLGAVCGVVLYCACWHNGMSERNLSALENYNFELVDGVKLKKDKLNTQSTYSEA

This experiment concerns the target Neuropilin-1 (Homo sapiens) (UniProt O14786). The experiment can be described thus: NRP-1 b1b2 CendR peptide binding inhibitors, dose response, biochemical, FP and AlphaScreen panel (AID 651650). The settings on record: NRP-1 b1b2 / RPARPAR peptide binding, FP or AlphaScreen; run 1, at 100 µM (top of the series).
With `CCc1ccc(NC(=O)CCn2nc(C)c(S(=O)(=O)N3CCCCC3)c2C)cc1`, the inhibition (as a rule, the change of the read-out against control, counted positive when it falls) was 51.9%. For the compound `Cc1ccccc1NC(=O)c1cccc(NC(=O)CCC(=O)O)c1`, the inhibition was 28.1%. For `CC(=NN(Cc1ccccc1)c1ccccc1)c1ccccc1` the value was 87.9%. For `Cn1c(SCc2nc3ccccc3s2)nnc1-c1cccs1` the value was 65.1%. As to `COc1ccc(-c2cc(C)no2)cc1S(=O)(=O)NCc1cccc(C)c1`, the inhibition is 23.2%. Turning to `COC(=O)c1ccccc1NC(=O)CSc1nc(C)cc(C)n1`, the inhibition amounted to 45.7%.

For the compound `Cc1cccc(C)c1Nc1nnc(SCC(=O)Nc2cc(S(=O)(=O)N3CCCCC3)ccc2Cl)s1`, the inhibition was -15.9%. `Cc1ccsc1C(=O)N1CCCC(CO)(Cc2ccccc2F)C1` (configuration not stated): the inhibition turned out to be 17.8%. `Cc1cnccc1CNC(=O)CC1C(=O)NCCN1CC(C)(C)C` (configuration not stated): the inhibition turned out to be 57.6%. For `CCOC(=O)Cc1cnc(NC(=O)NC(C(=O)OCC)(c2ccccc2)C(F)(F)F)s1` (configuration not stated), the inhibition worked out at 99.2%. In the case of `CCCN=C1N/C(=C\c2ccco2)C(=O)N1c1ccccc1`, the inhibition was found to be 3.93%. For `C=CCC1(CC=C)CCCN1C(=O)c1cc(COc2cccc(OC)c2)on1`, the inhibition is 39.2%. Regarding `Cc1cccc(NC(=O)c2ccc(OCc3c(C)noc3C)cc2)c1`, the inhibition was 93.6%. Regarding `CN(C)/C=C/c1c([N+](=O)[O-])c2ccc(O)cc2n1-c1ccccc1`, the inhibition is 39.4%.

For the compound `O=c1ccsn1Cc1ccccc1`, the inhibition was 11.6%. For `CCC1=C(OC(=O)N(CC)CC)N2C(=O)OC(=NCC3CC3)[C@]2(Cc2ccccc2)[C@H]2C1=CC[C@H]1C(=O)N(C)C(=O)[C@H]12`, the inhibition is -6.33%. With `COc1cc(CN2C[C@@H](CO)O[C@@H](n3cnc4c(N5CCN(c6ccccc6)CC5)ncnc43)C2)cc(OC)c1OC`, the inhibition was found to be 52.8%. Then `CCc1ccccc1NC(=O)c1ccccc1N1C(=O)C2C3C=CC(C3)C2C1=O` (configuration not stated), with 21.3%; and `O=C(NCc1ccccc1)c1ccc(N2CCC3(CC2)CC(c2ccc(Cl)cc2)=NO3)c([N+](=O)[O-])c1`, with 69.3%.

In the case of `NC(=O)C1=C[C@H](c2ccc(Br)cc2)C[C@H](OCc2ccc(CO)cc2)O1`, the inhibition was 36.9%. As for `CCN(CC)C(=O)CSc1nnc(-c2c[nH]c3ccccc23)o1`, the inhibition was 46.9%. For `OCCC1CCCCN1CC(O)COCc1ccc(Cl)cc1` (configuration not stated) the value was 22.3%.
